# From PubChem BioAssay (EPA / NIEHS)
# Results filed as inconclusive are left out. More than one record can exist for a structure, and the calls need not agree. Activity calls are given as the source filed them. The calls were made as follows, unless noted: active = hit-call score of the fitted dose curve at least 0.9, where 1 is the maximum; inactive = score below 0.9.
# Assay: CCTE_Shafer_MEA_dev_burst_rate: CCTE's Neural Network Formation Assay for Burst Rate, Shafer Lab (AID 2284042);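 as to AC50: potency for loss of burst rate below DMSO control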
# Outline: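 Rat primary cortical cultures on PEI/laminin MEA; compound from plating, re-dosed at DIV 5, 9 media change. Single-electrode bursts/recording length, well mean of active electrodes; AUC over DIV 5–12 recordings; loss-of-signal vs DMSO.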
SMILES,outcome,AC50
Cc1cc(=O)[nH]c(=S)[nH]1,inactive,–
CC(C)c1ccc(C(=O)N=C(N)N)cc1S(C)(=O)=O,inactive,–
C[Si]1(C)O[Si](C)(C)O[Si](C)(C)O[Si](C)(C)O1,inactive,–
CCCc1cc(=O)[nH]c(=S)[nH]1,inactive,–
CC(=O)Oc1ccccc1C(=O)O,inactive,–
FC(F)(F)C(F)(F)C(F)(F)C(F)(F)C(F)(F)C(F)(F)CCI,inactive,–
OC[C@@H](O)[C@@H](O)[C@H](O)[C@H](O)CO,inactive,–
C=CCc1ccc(O)c(OC)c1,inactive,–
O=c1[nH]cc(F)c(=O)[nH]1,–,1580 nM (active)

# Assay: CCTE_Shafer_MEA_dev_bursting_electrodes_number: CCTE's Neural Network Formation Assay for Number of Bursting Electrodes, Shafer Lab (AID 2284043; active = hit-call score of the fitted dose curve at least 0.9, where 1 is the maximum;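 as to AC50: potency is for loss of bursting electrodes relative to DMSO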)
# Outline: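 Number of electrodes reaching ≥1 burst every 2 min was recorded at DIV 5, 7, 9 and 12 and collapsed as trapezoidal area under the curve. Cultures were rat cortical neurons on MEA plates, dosed continuously from plating with medium and treatment refreshed on DIV 5 and 9.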
SMILES,AC50,outcome
Cc1cc(=O)[nH]c(=S)[nH]1,10000 nM (active),–
CC(C)c1ccc(C(=O)N=C(N)N)cc1S(C)(=O)=O,–,inactive
C[Si]1(C)O[Si](C)(C)O[Si](C)(C)O[Si](C)(C)O1,–,inactive
CCCc1cc(=O)[nH]c(=S)[nH]1,23200 nM (active),–
FC(F)(F)C(F)(F)C(F)(F)C(F)(F)C(F)(F)C(F)(F)CCI,–,inactive
OC[C@@H](O)[C@@H](O)[C@H](O)[C@H](O)CO,–,inactive
C=CCc1ccc(O)c(OC)c1,–,inactive
O=c1[nH]cc(F)c(=O)[nH]1,1390 nM (active),–

# Assay: CCTE_Shafer_MEA_dev_per_burst_interspike_interval: CCTE's Neural Network Formation Assay for Burst Interspike Interval, Shafer Lab (AID 2284044);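 also: mean spike spacing inside bursts as AUC over recordings on days 5 7 9 12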;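 as to AC50: potency for a decrease of within-burst interspike interval below DMSO level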
# Outline: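 Spontaneous activity of maturing rat cortical networks is recorded on DIV 5, 7, 9 and 12 under chronic compound exposure beginning at plating. Endpoint: burst interspike interval well-mean, collapsed into trapezoidal AUC and fitted in the negative direction relative to DMSO.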
SMILES,outcome,AC50
Cc1cc(=O)[nH]c(=S)[nH]1,inactive,–
CC(C)c1ccc(C(=O)N=C(N)N)cc1S(C)(=O)=O,inactive,–
C[Si]1(C)O[Si](C)(C)O[Si](C)(C)O[Si](C)(C)O1,inactive,–
CCCc1cc(=O)[nH]c(=S)[nH]1,inactive,11700 nM (active)
CC(=O)Oc1ccccc1C(=O)O,inactive,–
FC(F)(F)C(F)(F)C(F)(F)C(F)(F)C(F)(F)C(F)(F)CCI,inactive,–
OC[C@@H](O)[C@@H](O)[C@H](O)[C@H](O)CO,inactive,–
C=CCc1ccc(O)c(OC)c1,inactive,–
O=c1[nH]cc(F)c(=O)[nH]1,inactive,–

# Assay: CCTE_Shafer_MEA_dev_burst_duration_mean: CCTE's Neural Network Formation Assay for Mean Burst Duration, Shafer Lab (AID 2284045);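 as to AC50: curve fitted for loss meaning shorter burst duration than DMSO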
# Outline: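 Mean single-electrode burst duration (first to last spike), averaged over bursting electrodes per well, then integrated as area-under-curve across recordings at days 5, 7, 9 and 12. Rat cortical cultures on MEAs, compound present from plating, refreshed at feeds.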
SMILES,outcome,AC50
Cc1cc(=O)[nH]c(=S)[nH]1,inactive,–
CC(C)c1ccc(C(=O)N=C(N)N)cc1S(C)(=O)=O,inactive,–
C[Si]1(C)O[Si](C)(C)O[Si](C)(C)O[Si](C)(C)O1,inactive,–
CCCc1cc(=O)[nH]c(=S)[nH]1,inactive,–
CC(=O)Oc1ccccc1C(=O)O,inactive,26200 nM (active)
FC(F)(F)C(F)(F)C(F)(F)C(F)(F)C(F)(F)C(F)(F)CCI,inactive,–
OC[C@@H](O)[C@@H](O)[C@H](O)[C@H](O)CO,inactive,–
C=CCc1ccc(O)c(OC)c1,inactive,–
O=c1[nH]cc(F)c(=O)[nH]1,inactive,–

# Assay: CCTE_Shafer_MEA_dev_interburst_interval_mean: CCTE's Neural Network Formation Assay for Mean Interburst Interval, Shafer Lab (AID 2284046);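 also: well-mean interburst interval of bursting electrodes as AUC over four recording days; curve fitted for decrease in interburst interval relative to DMSO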
# Outline: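 Rat cortical neurons, 1.5 x 10^5 cells/well, 48-well MEA; compound from day 0 through DIV 12, media and treatment renewed DIV 5/9. Recordings DIV 5, 7, 9, 12; well-mean interburst interval → trapezoidal AUC, loss direction vs DMSO.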
SMILES,outcome,AC50
Cc1cc(=O)[nH]c(=S)[nH]1,inactive,–
CC(C)c1ccc(C(=O)N=C(N)N)cc1S(C)(=O)=O,inactive,–
C[Si]1(C)O[Si](C)(C)O[Si](C)(C)O[Si](C)(C)O1,inactive,–
CCCc1cc(=O)[nH]c(=S)[nH]1,inactive,–
CC(=O)Oc1ccccc1C(=O)O,inactive,–
FC(F)(F)C(F)(F)C(F)(F)C(F)(F)C(F)(F)C(F)(F)CCI,inactive,–
OC[C@@H](O)[C@@H](O)[C@H](O)[C@H](O)CO,inactive,–
C=CCc1ccc(O)c(OC)c1,inactive,–
O=c1[nH]cc(F)c(=O)[nH]1,–,2820 nM (active)

# Assay: CCTE_Shafer_MEA_dev_inter_network_spike_interval_mean: CCTE's Neural Network Formation Assay for Mean Inter-network Spike Interval, Shafer Lab (AID 2284047);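 as to AC50: potency for a decrease in mean inter-network spike interval below DMSO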
# Outline: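 Primary rat cortical neurons on PEI-coated 48-well MEAs (16 electrodes/well) were exposed from plating day 0 to DIV 12, with dosing renewed at DIV 5 and 9. Recordings at DIV 5, 7, 9, 12 were collapsed by trapezoidal AUC, loss-of-signal fit vs DMSO.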
SMILES,outcome,AC50
Cc1cc(=O)[nH]c(=S)[nH]1,inactive,–
CC(C)c1ccc(C(=O)N=C(N)N)cc1S(C)(=O)=O,inactive,–
C[Si]1(C)O[Si](C)(C)O[Si](C)(C)O[Si](C)(C)O1,inactive,–
CCCc1cc(=O)[nH]c(=S)[nH]1,inactive,–
CC(=O)Oc1ccccc1C(=O)O,inactive,24.2 nM (active)
FC(F)(F)C(F)(F)C(F)(F)C(F)(F)C(F)(F)C(F)(F)CCI,inactive,–
OC[C@@H](O)[C@@H](O)[C@H](O)[C@H](O)CO,inactive,–
C=CCc1ccc(O)c(OC)c1,inactive,–
O=c1[nH]cc(F)c(=O)[nH]1,inactive,–

# Assay: CCTE_Shafer_MEA_dev_network_spike_number: CCTE's Neural Network Formation Assay for Number of Network Spikes, Shafer Lab (AID 2284048);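 also: synchronized bursts across electrodes counted on days 5 7 9 12 and integrated as AUC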;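 as to AC50: fit as a loss of signal meaning fewer network spikes than DMSO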
# Outline: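 Number of network spikes (coordinated firing across electrodes) recorded on days 5, 7, 9 and 12 and summarised as area under the curve. Rat cortical cultures on MEA, continuous compound exposure with full medium/treatment exchange at DIV 5 and 9.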
SMILES,outcome,AC50
Cc1cc(=O)[nH]c(=S)[nH]1,inactive,–
CC(C)c1ccc(C(=O)N=C(N)N)cc1S(C)(=O)=O,inactive,–
C[Si]1(C)O[Si](C)(C)O[Si](C)(C)O[Si](C)(C)O1,inactive,–
CCCc1cc(=O)[nH]c(=S)[nH]1,inactive,–
CC(=O)Oc1ccccc1C(=O)O,inactive,–
FC(F)(F)C(F)(F)C(F)(F)C(F)(F)C(F)(F)C(F)(F)CCI,inactive,–
OC[C@@H](O)[C@@H](O)[C@H](O)[C@H](O)CO,inactive,–
C=CCc1ccc(O)c(OC)c1,inactive,–
O=c1[nH]cc(F)c(=O)[nH]1,–,974 nM (active)

# Assay: CCTE_Shafer_MEA_dev_network_spike_peak: CCTE's Neural Network Formation Assay for Mean Number of Electrodes in Network Spike, Shafer Lab (AID 2284049);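 as to AC50: fitted for loss of signal meaning fewer electrodes in network spikes than DMSO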
# Outline: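 Rat cortical primary culture, 1.5 x 10^5 cells/well, 48-well MEA (16 electrodes/well). Dosing day 0 through DIV 12, full media/compound exchange DIV 5, 9. AxIS adaptive spike detection; AUC over days 5/7/9/12; loss-of-signal vs DMSO.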
SMILES,outcome,AC50
Cc1cc(=O)[nH]c(=S)[nH]1,inactive,–
CC(C)c1ccc(C(=O)N=C(N)N)cc1S(C)(=O)=O,inactive,–
C[Si]1(C)O[Si](C)(C)O[Si](C)(C)O[Si](C)(C)O1,inactive,–
CCCc1cc(=O)[nH]c(=S)[nH]1,inactive,23000 nM (active)
CC(=O)Oc1ccccc1C(=O)O,inactive,–
FC(F)(F)C(F)(F)C(F)(F)C(F)(F)C(F)(F)C(F)(F)CCI,inactive,–
OC[C@@H](O)[C@@H](O)[C@H](O)[C@H](O)CO,inactive,–
C=CCc1ccc(O)c(OC)c1,inactive,–
O=c1[nH]cc(F)c(=O)[nH]1,–,1200 nM (active)
